Results: PubChem BioAssay (EPA / NIEHS)
“And” between values parts separate entries of the source, which are not always exact repeats. Identical values can stand only once. The source holds several records for some structures; these can differ, active in one and inactive in another. The source made the active and inactive calls. The calls were made as follows: active = hit-call score of the fitted dose curve at least 0.9, where 1 is the maximum; inactive = score below 0.9.

Read-out: Matrix Metallopeptidase 9 (MMP9), MMP9 (gene 4318)
Assay: BSK_BE3C_MMP9: BioMAP Diversity Plus: BE3C Assay for Matrix Metallopeptidase 9 (MMP9) Biomarker Activity (AID 2284283)
Settings: primary human bronchial epithelial cells
Procedure: BSK_BE3C is a cell-based, multiplexed-readout assay that uses bronchial epithelial cell, a human lung primary cell, with measurements taken at 24 hours after chemical dosing in a 96-well plate.BSK_BE3C_MMP9 is an assay component measured in the BSK_BE3C assay. It measures MMP-9 antibody related to regulation of gene expression using ELISA technology.Data from the assay component BSK_BE3C_MMP9 was analyzed at the endpoint, BSK_BE3C_MMP9, in the positive analysis fitting direction relative to DMSO as the negative control and baseline of activity. Using a type of binding reporter, gain or loss-of-signal activity can be used to understand protein changes. To generalize the intended target to other relatable targets, this assay endpoint is annotated to the 'protease' intended target family, where the subfamily is 'matrix metalloproteinase'.
The levels of cell surface (or secreted, indicated by the prefix "s") biomarker endpoints were measured by ELISA. Overt cytotoxicity to cells in confluent adherent cultures (all systems other than the BT system) was assessed by measuring total protein levels using sulforhodamine B (SRB) staining in parallel cultures at the time of biomarker measurements, indicated as SRB endpoints. For proliferation assays for adherent cell types, individual cell types are cultured at sub-confluence and relative cell numbers quantified by SRB staining at time points optimized for each system (48 h: 3C and CASM3C systems; 72 h: BT and HDF3CGF systems; 96 h: SAg system). SRB was performed by staining cells with 0.1% SRB after fixation with 10% TCA and reading wells at 560 nm.Viability and proliferation of PBMC (T cells) was quantified by Alamar Blue reduction for the SAg and BT systems. For PBMC viability (referred to as PBMC Cytotoxicity within the assay endpoint names), cells were plated (75,000/well in a 96-well plate) and then chemical samples added for 1 h before addition of activators, SEB and TSST-1 (20 ng/mL final concentration each). Cells were incubated for 90 h. Then, Alamar Blue (20 uL/well) (Invitrogen, Cat DAL1100) was added for 6 h, and the plates were read with a fluorescence microplate reader at 546/580 nm (excitation/emission). For PBMC proliferation, cells were plated and activated as above but incubated for only 16 h prior to addition of Alamar Blue. Plates were read after 6 h.

SMILES	outcome	AC50
FC(F)(F)C(F)(F)C(F)(F)C(F)(F)C(F)(F)C(F)(F)C(F)(F)I	inactive	–
O=S(=O)(OCC(F)F)C(F)(F)F	inactive	–
C=CC(=O)OCC(F)(F)C(F)(F)C(F)(F)C(F)(F)C(F)(F)C(F)(F)C(F)(F)F	inactive	–
FC1CC(F)(F)C(F)(F)C1(F)F (stereo not given)	inactive	–
FC(F)(F)C(F)(F)C(F)(F)CI	inactive	–
FC(F)(F)C(F)(F)C(F)(F)C(F)(F)CCI	inactive	–
O=C(O)C(F)(F)C(F)(F)C(F)(F)C(F)(F)C(F)(F)C(F)(F)C(F)(F)C(F)(F)C(F)(F)C(F)(F)C(F)(F)C(F)(F)F	inactive	–
O=C(O)C(F)(F)C(F)(F)OC(F)(F)F	inactive	–
OCC(F)(F)C(F)(F)C(F)(F)C(F)(F)C(F)(F)C(F)F	inactive	–
C=CC(F)(F)C(F)(F)C(F)(F)C(F)(F)C(F)(F)C(F)(F)C(F)(F)C(F)(F)F	inactive	–
CCCCC(CC)COP(=O)(O)OCC(CC)CCCC (stereo not given)	inactive	29.6 µM (active)
O=C(Cl)C(F)(F)C(F)(F)C(F)(F)C(F)(F)C(F)(F)C(F)(F)C(F)(F)C(F)(F)F	–	55.1 µM (active) and 54.8 µM (active)
CCO[Si](CCC(F)(F)C(F)(F)C(F)(F)C(F)(F)C(F)(F)C(F)(F)F)(OCC)OCC	inactive	–
OCC(F)(F)C(F)(F)C(F)(F)F	inactive	–
C=C(C)C(=O)OCC(F)(F)C(F)(F)C(F)(F)C(F)(F)C(F)(F)C(F)(F)C(F)(F)F	inactive	–
CC(C)(C)C(=O)CC(=O)C(F)(F)C(F)(F)C(F)(F)F	inactive	–
OCC(F)(F)C(F)(F)C(F)(F)C(F)F	inactive	–
FC(F)(Br)C(F)(F)C(F)(F)C(F)(F)C(F)(F)C(F)(F)Br	inactive	–
O=C(CC(=O)C(F)(F)C(F)(F)F)C(F)(F)F	inactive	–

SMILES	outcome	AC50
C=C(C)C(=O)OCCC(F)(F)C(F)(F)C(F)(F)C(F)(F)C(F)(C(F)(F)F)C(F)(F)F	inactive	–
O=C(O)C(F)(OC(F)(F)C(F)(OC(F)(F)C(F)(F)C(F)(F)F)C(F)(F)F)C(F)(F)F (stereo not given)	inactive	–
FC(F)(F)C(F)(F)C(F)(F)C(F)(F)C(F)(F)C(F)(F)CCS	inactive	–
O=C(O)C(F)(F)C(F)(F)C(F)(F)C(F)(F)C(F)(F)C(F)(F)C(F)(F)C(F)(F)C(F)(F)C(F)F	–	14.2 µM (active) and 10.6 µM (active)
FC(F)(F)C(F)(F)C(F)(F)C(F)(F)C(F)(F)C(F)(F)CC1CO1 (stereo not given)	inactive	–
O=C(O)C(F)(OC(F)(F)C(F)(OC(F)(F)C(F)(OC(F)(F)C(F)(F)C(F)(F)F)C(F)(F)F)C(F)(F)F)C(F)(F)F (stereo not given)	inactive	–
O=S(=O)(O)C(F)(F)C(F)(F)C(F)(F)C(F)(F)C(F)(F)C(F)(F)C(F)(F)F	inactive	–
OCC(F)(F)C(F)(F)C(F)(F)C(F)(F)C(F)(F)C(F)(F)F	inactive	–
O=C(O)C(F)(F)C(F)(F)C(F)(F)C(F)(F)C(F)(F)C(F)(F)C(F)(F)C(F)(F)Cl	–	42.9 µM (active) and 40.4 µM (active)
FC(F)(I)C(F)(F)C(F)(F)C(F)(F)I	inactive	56.5 µM (active) and 55.2 µM (active)
NC(=O)C(F)(F)C(F)(F)C(F)(F)C(F)(F)F	inactive	–
FC(F)(F)C(F)(F)C(F)(F)C(F)(F)C(F)(F)C(F)(F)C(F)(F)C(F)(F)F	inactive	–
OCCCC(F)(F)C(F)(F)C(F)(F)C(F)(F)C(F)(F)C(F)(F)C(F)(F)F	–	47.3 µM (active) and 55.3 µM (active)
CCCCCCOC(=O)c1ccccc1O	inactive	–
O=C(O)C=C(C(F)(F)F)C(F)(F)F	inactive	10.8 µM (active)
CCCCCCCCC(F)(F)C(F)(F)C(F)(F)C(F)(F)C(F)(F)C(F)(F)F	inactive	–
O=C(O)C(F)(F)C(F)(F)C(F)F	inactive	–
C=C(C)C(=O)OCC(F)(F)C(F)(F)C(F)(F)F	inactive	–
